Values joined by “and” are separate entries in the source; they are usually repeats but may differ in a detail not shown here. Equal values may be shown once. Values without a mark were called inactive. Active and inactive are the calls of the source.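 How the source made its calls, unless noted: active means efflux inhibition above 0.42, the validation set average plus 4 SD; inconclusive means no clear call, values can overlap the other calls; inactive means the rest.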

The record followed here is PubChem BioAssay.

In one assay the test system is anti-desmoglein-3 scFv antibody binding to human DSG3. Kind of assay: inhibitors of anti-DSG3 scFv binding to DSG3, pilot screen, biochemical, validation compound set, bead-based, flow cytometry (AID 588368;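 active means binding below the plate cutoff, the plate median minus 3 SD, with a reading above zero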;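 further: signal is the median channel fluorescence of bead-bound GFP antibody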). The note with it: Protein G beads, DSG3-Fc, scFv-GFP binding, at 10 µM, stronger effect = lower value.
Regarding `Cc1nc(-c2coc3c(CN(C)C)c(O)ccc3c2=O)cs1`, the binding (% of control) is 105%.

As to `COCCCN1C(=O)C(=O)/C(=C(/O)c2ccc3c(c2)CC(C)O3)C1c1cccnc1` (stereo not drawn), the binding (% of control) is 108%.

As for `O=C(Nc1ccccc1C(=O)N1CCCCCC1)c1ccccc1Cl`, the binding (% of control) is 100%.

On to `Fc1ccc(-c2cc(-c3ccccc3)nc(-n3cccn3)n2)cc1`, for which the binding (% of control) is 102%.

As for `NS(=O)(=O)c1cc2c(cc1Cl)NC(C(Cl)Cl)NS2(=O)=O` (stereo not drawn), the binding (% of control) was 104%.

Take `CCC(C(=O)Nc1ccc2c(c1)OCCO2)c1ccccc1` (stereo not drawn): the binding (% of control) is 101%.

Turning to `c1ccc(CNc2ncnc3nc[nH]c23)cc1`, the binding (% of control) was 94.8%.

With `Cc1cc(/C=N/O)c(C)n1-c1ccc(Br)cc1`, the binding (% of control) was 105%.

For the compound `COc1ccc(/C=C/C(=O)c2cc3cccc(OC)c3oc2=O)cc1`, the binding (% of control) was 96%.

For `Cc1ccc(C2=NOC(=O)/C2=C\C=C\c2ccccc2)cc1`, the binding (% of control) was 105%.

Take `CCc1ccc(/C=C2\Oc3cc(OC(=O)N4CCOCC4)ccc3C2=O)cc1`: the binding (% of control) was 99.3%.

For the compound `COc1cc(NC(=S)NN2CCN(C)CC2)cc(OC)c1OC`, the binding (% of control) is 105%.

Regarding `C[C@]12CCC3C(CC=C4C[C@@H](O)CC[C@@]43C)C1CCC2[C@]1(C)CCC(=O)O1` (stereo partly drawn), the binding (% of control) was 103%.

In the case of `COC(=O)c1cc(OC)c(OC)cc1NC(=O)CN1C(=O)c2ccccc2C1=O`, the binding (% of control) is 98.4%.

In the case of `c1ccc(CN(CC2=NCCN2)c2ccccc2)cc1`, the binding (% of control) was 111% and 102%.

On to `Cc1oncc1C(=O)Nc1ccc(C(F)(F)F)cc1`, for which the binding (% of control) is 96%.

`Cn1cc(C2N3CC4(C)CN2CC(C)(C3)C4=O)c2ccccc21` (stereo not drawn): the binding (% of control) was 95.1%.

For the compound `CCCCOc1cc(C(=O)NCCN(CC)CC)c2ccccc2n1`, the binding (% of control) was 145% and 101%.

Take `O=C(CSCc1ccccc1)NCCCN1CCOCC1`: the binding (% of control) is 102%.

Regarding `COC(=O)c1ccc(OCCCCN2CC(C)OC(C)C2)cc1` (stereo not drawn), the binding (% of control) is 98.3%.

Turning to `CCOc1ccc(C(=O)NC(C)C2COc3ccccc3O2)cc1` (stereo not drawn), the binding (% of control) was 106%.

For the compound `CSCC[C@H](NC(=O)OC(C)(C)C)C(=O)N1CCC(C(=O)N[C@@H](C)C(=O)O)CC1`, the binding (% of control) was 103%.

Turning to `O=C(N/C(=C/C=C\c1ccccc1)C(=O)N1CCOCC1)c1ccc(Br)cc1`, the binding (% of control) is 103%.

In the case of `COc1ccc2[nH]c(=O)c(CN(C(=O)c3ccco3)C(C)C)cc2c1`, the binding (% of control) is 101%.

With `COc1cc(-c2cccs2)cc(=O)c2c(C)oc(C)c12`, the binding (% of control) was 105%.

With `CCC(=O)O[C@]1(C(=O)CCl)[C@@H](C)C[C@H]2[C@@H]3CCC4=CC(=O)C=C[C@]4(C)[C@@]3(F)[C@@H](O)C[C@@]21C`, the binding (% of control) was 97.9%.

Turning to `COCCN(CCOC)Cc1c(C)[nH]c2c(C)c(C)ccc2c1=O`, the binding (% of control) is 105%.

Regarding `COc1ccccc1/C=C/C(=O)OCCN1CCOCC1`, the binding (% of control) was 106%.

In the case of `c1ccc(Cn2nnc3cnccc32)cc1`, the binding (% of control) is 102%.

Regarding `Nc1cnn(C2OC(CO)C(O)C2O)c(=O)n1` (stereo not drawn), the binding (% of control) is 97.7%.

With `Cc1ccc(C(=O)Nc2ccccc2C(=O)NC(C(=O)O)C(C)C)cc1` (stereo not drawn), the binding (% of control) was 99.1%.

Consider `NC(CO)C(=O)NNCc1ccc(O)c(O)c1O` (stereo not drawn), for which the binding (% of control) is 60.7% (active).

For `CC12CCCCN1CCCc1c2[nH]c2ccccc12` (stereo not drawn), the binding (% of control) is 112%.

For the compound `CN(C)CCN(Cc1ccc(Cl)cc1)c1ccccn1`, the binding (% of control) is 97.3%.

As for `CSc1cccc(NC(=O)/C=C/c2ccccc2)c1`, the binding (% of control) was 104%.

On to `Cc1oc2cc(O)cc(O)c2c(=O)c1-c1ccc2c(c1)OCCCO2`, for which the binding (% of control) is 101%.

For the compound `CNC(=O)Oc1ccc2c(c1)[C@]1(C)CCN(C)[C@@H]1N2C`, the binding (% of control) was 104%.

Take `CCCCNc1ccc(C(=O)OCCN(C)C)cc1`: the binding (% of control) is 101%.

Consider `O=C(COc1cc(O)c2c(=O)c3ccccc3oc2c1)OCc1ccccc1`, for which the binding (% of control) was 93.3%.

Tested on in a further assay: not listed separately
Kind of assay: inhibitors of fungal efflux pumps CDR1, CDR2, MDR1, pilot screen, validation compound set, multiplex, phenotypic (AID 588506).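 Further: Nile Red retained in cells so higher fluorescence means more efflux inhibition; 0 = negative control wells and 1 = enniatin B 25 µM full block.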 The conditions noted are these: S. cerevisiae pump-expressing triplex, Nile Red efflux flow cytometry; at 10 µM; stronger effect = higher value; the pumps come from Candida albicans. A general note: A flow cytometer gives signals particle by particle.
Regarding `Cc1nc(-c2coc3c(CN(C)C)c(O)ccc3c2=O)cs1`, the efflux inhibition (fraction of control) was -0.46.

As for `COCCCN1C(=O)C(=O)/C(=C(/O)c2ccc3c(c2)CC(C)O3)C1c1cccnc1` (stereo not drawn), the efflux inhibition (fraction of control) is 0.

For the compound `O=C(Nc1ccccc1C(=O)N1CCCCCC1)c1ccccc1Cl`, the efflux inhibition (fraction of control) was -0.06.

For `Fc1ccc(-c2cc(-c3ccccc3)nc(-n3cccn3)n2)cc1`, the efflux inhibition (fraction of control) was 0.3.

Regarding `NS(=O)(=O)c1cc2c(cc1Cl)NC(C(Cl)Cl)NS2(=O)=O` (stereo not drawn), the efflux inhibition (fraction of control) was 0.21.

As to `CCC(C(=O)Nc1ccc2c(c1)OCCO2)c1ccccc1` (stereo not drawn), the efflux inhibition (fraction of control) was -0.03.

On to `c1ccc(CNc2ncnc3nc[nH]c23)cc1`, for which the efflux inhibition (fraction of control) is 0.11.

As to `Cc1cc(/C=N/O)c(C)n1-c1ccc(Br)cc1`, the efflux inhibition (fraction of control) is -0.145.

With `COc1ccc(/C=C/C(=O)c2cc3cccc(OC)c3oc2=O)cc1`, the efflux inhibition (fraction of control) is 0.03.

For `Cc1ccc(C2=NOC(=O)/C2=C\C=C\c2ccccc2)cc1`, the efflux inhibition (fraction of control) is -0.17.

`CCc1ccc(/C=C2\Oc3cc(OC(=O)N4CCOCC4)ccc3C2=O)cc1`: the efflux inhibition (fraction of control) is 0.29.

On to `COc1cc(NC(=S)NN2CCN(C)CC2)cc(OC)c1OC`, for which the efflux inhibition (fraction of control) is -0.04.

With `C[C@]12CCC3C(CC=C4C[C@@H](O)CC[C@@]43C)C1CCC2[C@]1(C)CCC(=O)O1` (stereo partly drawn), the efflux inhibition (fraction of control) was 0.48 (active).

On to `COC(=O)c1cc(OC)c(OC)cc1NC(=O)CN1C(=O)c2ccccc2C1=O`, for which the efflux inhibition (fraction of control) is -0.03.

Take `c1ccc(CN(CC2=NCCN2)c2ccccc2)cc1`: the efflux inhibition (fraction of control) is -0.35 and -0.31.

In the case of `Cc1oncc1C(=O)Nc1ccc(C(F)(F)F)cc1`, the efflux inhibition (fraction of control) was -0.04.

Turning to `Cn1cc(C2N3CC4(C)CN2CC(C)(C3)C4=O)c2ccccc21` (stereo not drawn), the efflux inhibition (fraction of control) is -0.01.

Regarding `CCCCOc1cc(C(=O)NCCN(CC)CC)c2ccccc2n1`, the efflux inhibition (fraction of control) is 0.03 and 0.09.

Regarding `O=C(CSCc1ccccc1)NCCCN1CCOCC1`, the efflux inhibition (fraction of control) was 0.17.

Take `COC(=O)c1ccc(OCCCCN2CC(C)OC(C)C2)cc1` (stereo not drawn): the efflux inhibition (fraction of control) was 0.39.

As for `CCOc1ccc(C(=O)NC(C)C2COc3ccccc3O2)cc1` (stereo not drawn), the efflux inhibition (fraction of control) is -0.17.

Consider `CSCC[C@H](NC(=O)OC(C)(C)C)C(=O)N1CCC(C(=O)N[C@@H](C)C(=O)O)CC1`, for which the efflux inhibition (fraction of control) is -0.22.

In the case of `O=C(N/C(=C/C=C\c1ccccc1)C(=O)N1CCOCC1)c1ccc(Br)cc1`, the efflux inhibition (fraction of control) was 0.42.

`COc1ccc2[nH]c(=O)c(CN(C(=O)c3ccco3)C(C)C)cc2c1`: the efflux inhibition (fraction of control) is 0.41.

For the compound `COc1cc(-c2cccs2)cc(=O)c2c(C)oc(C)c12`, the efflux inhibition (fraction of control) was 0.26.

`CCC(=O)O[C@]1(C(=O)CCl)[C@@H](C)C[C@H]2[C@@H]3CCC4=CC(=O)C=C[C@]4(C)[C@@]3(F)[C@@H](O)C[C@@]21C`: the efflux inhibition (fraction of control) is 1.03 (active).

As to `COCCN(CCOC)Cc1c(C)[nH]c2c(C)c(C)ccc2c1=O`, the efflux inhibition (fraction of control) is -0.29.

As to `COc1ccccc1/C=C/C(=O)OCCN1CCOCC1`, the efflux inhibition (fraction of control) is 0.27.

Take `c1ccc(Cn2nnc3cnccc32)cc1`: the efflux inhibition (fraction of control) was 0.33.

As to `Nc1cnn(C2OC(CO)C(O)C2O)c(=O)n1` (stereo not drawn), the efflux inhibition (fraction of control) is 0.11.

Regarding `Cc1ccc(C(=O)Nc2ccccc2C(=O)NC(C(=O)O)C(C)C)cc1` (stereo not drawn), the efflux inhibition (fraction of control) was -0.06.

As to `NC(CO)C(=O)NNCc1ccc(O)c(O)c1O` (stereo not drawn), the efflux inhibition (fraction of control) is 0.66 (active).

As for `CC12CCCCN1CCCc1c2[nH]c2ccccc12` (stereo not drawn), the efflux inhibition (fraction of control) was -0.2.

As to `CN(C)CCN(Cc1ccc(Cl)cc1)c1ccccn1`, the efflux inhibition (fraction of control) is 0.37.

On to `CSc1cccc(NC(=O)/C=C/c2ccccc2)c1`, for which the efflux inhibition (fraction of control) was -0.38.

For the compound `Cc1oc2cc(O)cc(O)c2c(=O)c1-c1ccc2c(c1)OCCCO2`, the efflux inhibition (fraction of control) is 0.01.

For `CNC(=O)Oc1ccc2c(c1)[C@]1(C)CCN(C)[C@@H]1N2C`, the efflux inhibition (fraction of control) was 0.12.

Consider `CCCCNc1ccc(C(=O)OCCN(C)C)cc1`, for which the efflux inhibition (fraction of control) was -0.01.

As for `O=C(COc1cc(O)c2c(=O)c3ccccc3oc2c1)OCc1ccccc1`, the efflux inhibition (fraction of control) was -0.01.
